# Source: the supplement of paper PMC10105736
# A number with no mark means an inactive call.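 Rule for the calls: active = MAPPIT score above the 99th percentile of random reference set scores in the same batch; inactive = at or below it.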
# B1: esg (protein)
# chain: MHTVEDMLVEKNYSKCPLKKRPVNYQFEAPQNHSNTPNEPQDLCVKKMEILEENPSEELINVSDCCEDEGVDVDHTDDEHIEEEDEDVDVDVDSDPNQTQAAALAAAAAVAAAAAASVVVPTPTYPKYPWNNFHMSPYTAEFYRTINQQGHQILPLRGDLIAPSSPSDSLGSLSPPPHHYLHGRASSVSPPMRSEIIHRPIGVRQHRFLPYPQMPGYPSLGGYTHTHHHHAPISPAYSENSYYSMRSMTPESSCSSSLPEDLSLKHKNLNLNLNTSQPGEQAAAKTGDMSPETMPNASAKKDKNQPPRYQCPDCQKSYSTFSGLTKHQQFHCPAAEGNQVKKSFSCKDCDKTYVSLGALKMHIRTHTLPCKCNLCGKAFSRPWLLQGHIRTHTGEKPFSCQHCHRAFADRSNLRAHLQTHSDIKKYSCTSCSKTFSRMSLLTKHSEGGCPGGSAGSSSSSELNYAGYAEP
# B2: Syngr (protein)
# chain: MDMLNQILSINNGGAYGGGKAGGAFDPLTFAMKPQVVIRALCWLFSVVVFGCISSEGWTEKDGKEYCLYNGDGMACKYGNMVGVFGFLASMGFMGGEFLFERMSSVKSRKRYVMADMGFSALWTFMYFVAFLYLWSQWSSSAPPPLGIGAGSMKTAIWFCLFSIVSWALCALMAYKRFLIGAGDEFTSAFETDPANVVHQQAYGYSMDNDNDQYSASPFGQPQQGGMEQQQSGMEYQQPTY
# B3: dan (protein)
# chain: MNIRMGTKGKRPLRSLTPRDKIHAIQRIHDGESKASVARDIGVPESTLRGWCKNEDKLRFMSRQSATDNLCADALGDKMDGGGGGGGGAGGGGLLGPPEKRQRLDGALPLNFSNKLKFDELAFKRSPLNGLDYSTNKNLADLGYNGLPVDYAAFNGGVKAKVFGADINRPAADPSLNAISPLSSLTHLSGLTGISQSPLAISFNELTTNLNLLAQLNPGLAAMSGLNSFPAGAGNLRTPKPSGQTPLQVQSPRSDSGDRSAQGLSVKNWAKQKPGEGQGSLNLSIKNEGKGGDIKSPSPSIAPSQMGGPMTLSNLAEDPLLYWLKSQQTMLGLNPLYPPTIPMGVTSPPIRSSTPQHMSQLAQTPPIPSAPLTPSSTPSGSLDEKNAAWYNWCKAFGASLHTLNPNAATLAALQANQLQQQVATTAAEGGSMGDPSNILYSHLTKETETPSVRSLSSNEQNPEADEATETDLDGEVEPEASGKPEDLSAAGKVMTPSQSPIAHSSGSRSPEPKAKTKTPETTNSTSECKKILDNMLFKMGGMEATGPLMPEQGSSESEGSFQDTSNPHTNNNDVSASNNNNNNNSNKTDEEEKAKYLDCTADEDIEAIRHGEKFLQWLENCSNPRVTAVQLMQLRFLIAAIKSGNETPMIEKSALPEDSEEHAAEEEGSGRGKSRRRK
# B4: Rpt2 (protein)
# chain: MGQNQSAQGGAGEKKDDKDKKKKYEPPIPTRVGKKKRRAKGPDAAMKLPQVTPHTRCRLKLLKLERIKDYLMMEDEFIRNQERLKPQDEKNEEERSKVDDLRGTPMSVGNLEEIIDDNHAIVSTSVGSEHYVSILSFVDKDQLEPGCSVLLNHKVHAVVGVLSDDTDPMVTVMKLEKAPQETYADIGGLDTQIQEIKESVELPLTHPEYYEEMGIKPPKGVILYGPPGTGKTLLAKAVANQTSATFLRVVGSELIQKYLGDGPKLVRELFRVAEEHAPSIVFIDEIDAVGTKRYDSNSGGEREIQRTMLELLNQLDGFDSRGDVKVIMATNRIETLDPALIRPGRIDRKIEFPLPDEKTKRRIFTIHTSRMTLAEDVNLSELIMAKDDLSGADIKAICTEAGLMALRERRMKVTNEDFKKSKESVLYRKKEGTPEGLYL
# B5: Orco (protein)
# chain: MTTSMQPSKYTGLVADLMPNIRAMKYSGLFMHNFTGGSAFMKKVYSSVHLVFLLMQFTFILVNMALNAEEVNELSGNTITTLFFTHCITKFIYLAVNQKNFYRTLNIWNQVNTHPLFAESDARYHSIALAKMRKLFFLVMLTTVASATAWTTITFFGDSVKMVVDHETNSSIPVEIPRLPIKSFYPWNASHGMFYMISFAFQIYYVLFSMIHSNLCDVMFCSWLIFACEQLQHLKGIMKPLMELSASLDTYRPNSAALFRSLSANSKSELIHNEEKDPGTDMDMSGIYSSKADWGAQFRAPSTLQSFGGNGGGGNGLVNGANPNGLTKKQEMMVRSAIKYWVERHKHVVRLVAAIGDTYGAALLLHMLTSTIKLTLLAYQATKINGVNVYAFTVVGYLGYALAQVFHFCIFGNRLIEESSSVMEAAYSCHWYDGSEEAKTFVQIVCQQCQKAMSISGAKFFTVSLDLFASVLGAVVTYFMVLVQLK
# B6: mex1 (protein)
# chain: MCNALCECLKCPGKVVCCCCSCACKMLLSIVFSALLMVVVIGLIVYFTVFYHKDKNTDEVQKQVAQLTPIVKRSIRDYFNKEY
# B7: Dhfr (protein)
# chain: MLRFNLIVAVCENFGIGIRGDLPWRIKSELKYFSRTTKRTSDPTKQNAVVMGRKTYFGVPESKRPLPDRLNIVLSTTLQESDLPKGVLLCPNLETAMKILEEQNEVENIWIVGGSGVYEEAMASPRCHRLYITKIMQKFDCDTFFPAIPDSFREVAPDSDMPLGVQEENGIKFEYKILEKHS
# Experiments:
# Assay in all cases: MAPPIT interaction score (arbitrary units); higher = stronger binary interaction signal, active = hit call of the paper
# [1] = target: CG42659; conditions: MAPPIT configuration: N-C; pair source set: screen_4
# [2] = target: Traf-like; conditions: MAPPIT configuration: N-N; pair source set: Lit-BS-16
# [3] = target: CG3792; conditions: MAPPIT configuration: N-C; pair source set: screen_4
# [4] = target: Dpm3; conditions: MAPPIT configuration: N-C; pair source set: screen_3
# [5] = target: CG42831; conditions: pair source set: RRS
# [6] = target: CG3565; conditions: MAPPIT configuration: N-N; pair source set: DPIM
# [7] = target: CG9588; conditions: MAPPIT configuration: N-N; pair source set: Lit-BS-16
# [8] = target: Prosalpha2; conditions: MAPPIT configuration: N-N; pair source set: Lit-BM-16
# [9] = target: Rpn1; conditions: MAPPIT configuration: N-N; pair source set: Lit-BM-16
# [10] = target: Rpt1; conditions: MAPPIT configuration: N-C; pair source set: Lit-BM-16
# [11] = target: Rpt6; conditions: MAPPIT configuration: N-C; pair source set: Lit-BM-16
# [12] = target: CG42512; conditions: MAPPIT configuration: N-C; pair source set: RRS
# [13] = target: Orco; conditions: MAPPIT configuration: N-C; pair source set: Lit-BM-16
# [14] = target: CG3651; conditions: MAPPIT configuration: N-N; pair source set: RRS
# [15] = target: CG42245; conditions: MAPPIT configuration: N-N; pair source set: RRS
# 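Note: HEK293T cells with Epo stimulation, STAT-responsive firefly luciferase reporter, fold induction versus unstimulated cells divided by the larger fold induction of two negative controls lacking either bait or prey.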
binder,measurement,setting,value
B1,MAPPIT interaction score,[1],0.721
same,MAPPIT interaction score,[2],0.713
B2,MAPPIT interaction score,[3],-0.645
same,MAPPIT interaction score,[4],-1.36
B3,MAPPIT interaction score,[5]; MAPPIT configuration: N-C,0.788
same,MAPPIT interaction score,[5]; MAPPIT configuration: N-N,0.273
B4,MAPPIT interaction score,[6],2.71 (active)
same,MAPPIT interaction score,[7],0.822
same,MAPPIT interaction score,[8],2.86 (active)
same,MAPPIT interaction score,[9],6.22 (active)
same,MAPPIT interaction score,[10],1.56
same,MAPPIT interaction score,[11],0.824
B5,MAPPIT interaction score,[12],0.963
same,MAPPIT interaction score,[13],-0.077
B6,MAPPIT interaction score,[14],0.00975
B7,MAPPIT interaction score,[15],0.497
